Drawing on PubChem BioAssay (NCI), this text covers growth inhibition for 8 compounds.

The test is described as follows: NCI Yeast Anticancer Drug Screen. Data for the rad50EPP+ strain (AID 151).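 Note: 0% = growth of vehicle-treated control cultures.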 The note with it: S. cerevisiae rad50 mutant strain, active compounds read high. As to the method: Growth inhibition of yeast strains with defined genetic alterations is measured as a screen for potential anti-cancer activity. Selected strains with alterations in DNA damage repair or cell cycle control were exposed to compounds and growth inhibition was measured relative to vehicle treated controls. The strain used in this assay is rad50EPP+

The panel holds about 79,000 compounds, 15% with a hit somewhere; the sample as a whole holds those more often. Unmarked numbers belong to inactive results. Activity calls are given as the source filed them. Cut-off read from the data, not from the text of the source: active = growth inhibition above about 70%; inactive = the rest.

With `OC1CCCc2c1cc1ccc3cccc4ccc2c1c34` (stereo not given), the growth inhibition is 0% (at 1.2 µM); 37% (at 3.7 µM); 46% (at 11.0 µM); 57% (at 33.0 µM); 62% (at 100.0 µM).

`COc1ccccc1/C=C1\Sc2scc(-c3cccc([N+](=O)[O-])c3)[n+]2C1=O`: the growth inhibition was 11% (at 1.2 µM); 80% (active) (at 3.7 µM); 95% (active) (at 11.0 µM); 96% (active) (at 33.0 µM); 88% (active) (at 100.0 µM).

Consider `CSC(=S)N/N=C(\C)c1cccc(C)n1`, for which the growth inhibition reads like this: (at 1.2 µM) -3%; (at 3.7 µM) -3%; (at 11.0 µM) -3%; (at 33.0 µM) 5%; (at 100.0 µM) 98% (active).

As for `O=C1C2C=CC1C1C(=O)OC(=O)C21` (stereo not given), the growth inhibition was -17% (at 1.2 µM); -21% (at 3.7 µM); -20% (at 11.0 µM); -11% (at 33.0 µM); -45% (at 100.0 µM).

As for `CCCCCCCCCCCC1=C(O)C(=O)C=C(O)C1=O`, the growth inhibition is -5% (at 1.2 µM); -14% (at 3.7 µM); 31% (at 11.0 µM); 79% (active) (at 33.0 µM); 84% (active) (at 100.0 µM).

With `CC(O)C(O)C(O)C(/C=N\Nc1ccccc1)=N/Nc1ccccc1` (stereo not given), the growth inhibition (at 1.2 µM) was 14%; the growth inhibition (at 3.7 µM) is 26%; the growth inhibition (at 11.0 µM) was 39%; the growth inhibition (at 33.0 µM) was 50%; the growth inhibition (at 100.0 µM) is 50%.

For `COc1ccc2ccc3ccccc3c2c1C=O`, the growth inhibition reads like this: (at 1.2 µM) 0%; (at 3.7 µM) 2%; (at 11.0 µM) 3%; (at 33.0 µM) 8%; (at 100.0 µM) 25%.

Turning to `Clc1cccc(C(Nc2nncs2)Nc2nncs2)c1Cl`, the growth inhibition reads like this: (at 1.2 µM) -1%; (at 3.7 µM) 4%; (at 11.0 µM) 14%; (at 33.0 µM) 47%; (at 100.0 µM) 92% (active).
